# Pyk2 oligo antag = antagonists of Pyk2 self-association, primary screen, Q293 cells, FERM NanoBiT luminescence, HTS; Protein-tyrosine kinase 2-beta (Homo sapiens), Q14289; hits give low values; z-score (the deposit names both 25 µM and 10 µM); 0.83% of 99,000 active; AID 1347419, 2020;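 active = Z-score of -3 or lower, scaled per plate to the spread of control and sample wells; inactive = z-score above -3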;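 also: negative z-score means lost luminescence so less FERM oligomerization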
# CYP2C19 inhib = blockers of cytochrome P450 2C19 activity – biochemical, luminescence, ADME assay, primary screen; CYP2C19 Supersomes, luciferin-H EGE luminescence, 30 min; inhibition, % at 5 µM; 21% of 96,000 active; AID 778, 2007;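 active = CYP2C19 inhibition above a set limit at 5 µM in the primary screen, cut at about 50% in these data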;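 also: plate controls were negative control wells for no effect and 2.5 mM tranylcypromine positive control for full effect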
# CYP2C19 activ = human CYP2C19 activators, primary screen, biochemical, luminescence; activation factor at 5 µM; recombinant CYP2C19, luciferin-H EGE luminescence; hits give high values; 0 = fully inhibited enzyme, 1 = untreated enzyme; 96,000 tested, under 10 active;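 active = activation factor of at least 2 at 5 µM in the primary screen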;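 also: 0 = wells with 2.5 mM tranylcypromine and 1 = vehicle-only wells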
# CYP2C9 inhib = blockers of cytochrome P450 2C9 activity – biochemical, luminescence, ADME assay, primary screen; AID 777, 2007; CYP2C9 Supersomes, luciferin-H conversion; 20% of 96,000 active; P11712; inhibition, % at 5 µM;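 active = blocking of liver enzyme CYP2C9 beyond about 50% at 5 µM, limit read from the data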
# Target sequence (P11712 whole entry, looked up): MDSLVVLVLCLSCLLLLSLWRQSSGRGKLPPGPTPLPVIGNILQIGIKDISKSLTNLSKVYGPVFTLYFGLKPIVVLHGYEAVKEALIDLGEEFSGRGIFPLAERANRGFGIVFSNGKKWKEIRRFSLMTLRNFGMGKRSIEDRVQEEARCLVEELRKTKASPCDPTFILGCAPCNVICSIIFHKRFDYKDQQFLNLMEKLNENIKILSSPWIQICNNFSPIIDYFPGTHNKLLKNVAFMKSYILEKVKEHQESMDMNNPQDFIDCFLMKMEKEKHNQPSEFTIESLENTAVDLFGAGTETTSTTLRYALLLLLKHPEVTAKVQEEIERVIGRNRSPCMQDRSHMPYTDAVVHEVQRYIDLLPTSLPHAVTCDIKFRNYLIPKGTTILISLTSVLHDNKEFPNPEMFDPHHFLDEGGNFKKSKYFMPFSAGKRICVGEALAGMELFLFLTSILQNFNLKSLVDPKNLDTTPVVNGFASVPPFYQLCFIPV
# CYP2C9 activ = human CYP2C9 activators, primary screen, biochemical, luminescence. Cytochrome P450 2C9 (Homo sapiens), P11712. recombinant CYP2C9, luciferin-H conversion; hits give high values; factor 1 = untreated enzyme, 0 = blocked. activation factor at 5 µM. 1.4% of 96,000 active. AID 1024, 2008;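 active = activation factor of 2 or more for CYP2C9 at a 5 µM dose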;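 also: 0 = sulfaphenazole-blocked wells and 1 = vehicle-only wells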
# Starred values were filed as active, the others as inactive; / = no result shown. Sampled rows, rich in hits. Any-hit rate of the full collection: about 28%.
SMILES,Pyk2 oligo antag,CYP2C19 inhib,CYP2C19 activ,CYP2C9 inhib,CYP2C9 activ
CC1CCC2(CC1)N=C(N)Nc1nc3ccccc3n12 (stereo not drawn),-0.41,0.3,1,8.4,0.9
O=C(Cn1c(=O)n(Cc2ccc3c(c2)OCO3)c(=O)c2ccccc21)N1CCCc2ccccc21,-0.83,/,/,/,/
N#Cc1cccc(-c2cn(S(=O)(=O)c3ccc(Cl)cc3)nc2N)c1,-0.14,10.6,0.9,39.3,0.6
S=C1N(c2ccccc2)C(c2cccc3ccccc23)N2CCCN12 (stereo not drawn),-0.69,18.1,0.8,34.2,0.7
CCN(CC)C(=O)CSc1nc2ccccc2c(=O)n1OC(C)C,0.32,6.0,0.9,57.8*,0.4
CCOC(=O)CC(=O)CSc1ccc2nnc(-c3ccc(C)cc3)n2n1,0.07,14.5,0.9,54.9*,0.5
CCOC(=O)c1sc(NC(=O)C2CC2)nc1C,/,63.1*,0.4,61.2*,0.4
CCOC(=O)C1=C(CSc2nc(CC)c(C)cc2C#N)OC(N)=C(C#N)C1c1ccc(OC)cc1 (stereo not drawn),-1.14,/,/,/,/
COc1ccc(OC)c(NS(=O)(=O)c2ccc(NC(C)=O)cc2)c1,0.36,99.9*,0,28.8,0.7
COC(=O)c1cc(Br)c(=O)n(Cc2ccc(C(=O)O)cc2)c1,-0.16,-14.2,1.1,-5.3,1.1
COC(=O)c1cccc(S(=O)(=O)N2CCN(c3nc4ccccc4s3)CC2)c1,-0.14,24.5,0.8,25.9,0.7
COCCn1c(SCc2cccnc2)nnc1-c1c[nH]c2ccccc12,/,75.1*,0.2,55.0*,0.4
O=C(CSCc1cccc(Br)c1)N1CCOCC1,0.44,71.2*,0.3,-7.9,1.1
O=C(NC(Cc1ccccc1)c1ccc2c(c1)OCCCO2)c1ccccc1F (stereo not drawn),-1.96,77.1*,0.2,82.9*,0.2
CC(=O)C1=C(c2ccccc2)NC(=O)NC1c1ccccc1OCC#N (stereo not drawn),0.29,-4.9,1,-8.6,1.1
O=C1OC(c2ccc3c(c2)OCO3)N(C(=O)c2ccc(Cl)c(Cl)c2)c2ccccc21 (stereo not drawn),-3.25*,84.5*,0.2,85.8*,0.1
COC(=O)CNC(=O)CSc1nc(N)cc(=O)[nH]1,0.68,-12.1,1.1,12.6,0.9
O=C(O)[C@H](CO)Nc1ncnc2sc3c(c12)CCC3,0.85,10.9,0.9,-15.7,1.2
FC(F)(F)C1=CC(c2ccc(Br)cc2)=NCCN1,1.11,9.8,0.9,10.7,0.9
C/C(N)=C(/C#N)C(=O)COC(=O)C(NS(=O)(=O)c1ccc(Cl)cc1)C(C)O (stereo not drawn),1.09,13.9,0.9,15.9,0.8
CCS(=O)(=O)N1Cc2ccccc2CC1C(=O)OCC(=O)Nc1ccc(C)cc1 (stereo not drawn),0.38,75.0*,0.3,46.3,0.5
CCOC(=O)C1=C(N)N2C(=O)CSC2=C(C(=O)OC)C1,-0.09,-15.3,1.2,45.6,0.5
Cc1cccc(N2CCN(C(=O)CCCn3c(=S)[nH]c4cc5c(cc4c3=O)OCO5)CC2)c1C,-0.89,31.9,0.7,58.9*,0.4
COc1ccc(-c2nc3c(c(=O)[nH]c(=O)n3Cc3ccccc3)n2Cc2ccccc2)cc1,-3.1*,21.3,0.8,41.7,0.6
CCc1cccc(CC)c1NC(=S)NCc1ccc2c(c1)OCO2,-0.72,/,/,/,/
SMILES,Pyk2 oligo antag,CYP2C19 inhib,CYP2C19 activ,CYP2C9 inhib,CYP2C9 activ
Cc1csc(NC(=O)CSc2nc3ccccc3c(=O)[nH]2)n1,0.76,7.5,0.9,55.1*,0.4
Cc1onc(-c2c(F)cccc2Cl)c1C(=O)N1CCc2ccccc21,-0.9,62.9*,0.4,39.8,0.6
Nc1nc(SCc2ccccc2Cl)ns1,-0.92,/,/,/,/
Nc1nc(-c2ccccc2)cs1,-0.09,3.6,1,-5.9,1.1
CCn1c(SCC(=O)NC(C)c2ccccc2)nc2ccccc21 (stereo not drawn),-0.65,53.9*,0.5,-35.9,1.4
COc1cccc(N2CCN(C(=O)c3ccc(N4C(=O)NC5CC4(C)Oc4ccccc45)cc3)CC2)c1 (stereo not drawn),0.25,16.0,0.8,10.8,0.9
CCCc1nnc(NC(=O)Cn2c(=O)oc3cc(Br)ccc32)s1,-0.84,23.5,0.8,67.6*,0.3
Cc1cccc(OCCCC(=O)Nc2ccc3c(c2)OCO3)c1,1.93,68.6*,0.3,53.9*,0.5
CC(C)CC(c1nnnn1CCc1ccccc1)N1CCN(C(=O)c2ccco2)CC1 (stereo not drawn),0.26,80.1*,0.2,98.5*,0
Clc1ccc(SCCCCn2ccnc2)cc1,2.02,99.7*,0,99.5*,0
CC1=C(C(=O)Nc2ccccc2F)C(c2ccsc2)C2=C(CC(c3ccccc3)CC2=O)N1 (stereo not drawn),-1.07,79.2*,0.2,6.2,0.9
Cc1cc(C)nc(SCNC(=O)c2ccccc2)n1,0.13,/,/,/,/
Cn1c(=O)c2c(nc(SCCN3CCCCC3)n2Cc2ccc(Cl)cc2)n(C)c1=O,0.52,8.5,0.9,19.6,0.8
CC(C)CCNC(=O)C(c1ccco1)N(Cc1ccc(F)cc1)C(=O)c1snc(C(N)=O)c1N (stereo not drawn),-1.49,66.7*,0.3,43.6,0.6
CCN1C(=O)c2cccc3c(S(=O)(=O)Nc4ccccc4OC)ccc1c23,/,61.4*,0.4,98.8*,0
Cc1ccc2cc(C(c3nnnn3C(C)(C)C)N3CCCC3)c(=O)[nH]c2c1C (stereo not drawn),/,18.1,0.8,30.1,0.7
CC(NC(=O)C(C)(C)C)c1nc2ccccc2n1C (stereo not drawn),1.35,-7.4,1.1,-26.2,1.3
O=C(CSc1nnc(-c2ccncc2)n1CC1CCCO1)Nc1cccc(O)c1 (stereo not drawn),0.93,35.8,0.6,66.6*,0.3
COC(=O)c1cccc(NC(=O)Cn2nnc3ccccc32)c1,1.45,64.2*,0.4,96.2*,0
COc1ccc(OCCOC(=O)c2cccs2)cc1,-0.79,84.5*,0.2,72.9*,0.3
Cc1ccccc1C(=O)NCc1nnc(SCC(=O)N2CCN(c3ccccc3)CC2)n1C,2.63,12.5,0.9,1.0,1
CCOc1ccc(-c2nnc(N3CCCCC3)c3ccccc23)cc1,-1.72,38.8,0.6,43.5,0.6
CCOC(=O)CNC(=O)CSc1nc(Cc2cccs2)nc2ccccc12,-0.56,57.6*,0.4,43.8,0.6
COc1ccc(N(CC(=O)NCc2cccs2)S(=O)(=O)c2c(C)nn(C)c2C)cc1,/,71.5*,0.3,31.6,0.7
COc1cc(SC)ccc1C(=O)NCC1CCCO1 (stereo not drawn),0.24,59.5*,0.4,-5.6,1.1
CCNC(=O)COn1c(SCC(=O)NCC)nc2ccccc2c1=O,-0.42,24.5,0.8,16.1,0.8
O=C(c1cccs1)c1no[n+]([O-])c1C(=O)c1cccs1,-0.31,43.3,0.6,37.1,0.6

# High-throughput results from PubChem.
